# Hits are enriched below; roughly 3.5% of the tested compounds scored in any of these assays.
# MITF primary – MITF inhibitors, primary screen, biochemical, AlphaScreen, human. AlphaScreen MITF homodimerization, bead proximity signal. 0.91% of 650,000 active. inhibition, % at 2.6 µM; in the data active means inhibition above about 50%
# Target sequence (O75030 whole entry, looked up): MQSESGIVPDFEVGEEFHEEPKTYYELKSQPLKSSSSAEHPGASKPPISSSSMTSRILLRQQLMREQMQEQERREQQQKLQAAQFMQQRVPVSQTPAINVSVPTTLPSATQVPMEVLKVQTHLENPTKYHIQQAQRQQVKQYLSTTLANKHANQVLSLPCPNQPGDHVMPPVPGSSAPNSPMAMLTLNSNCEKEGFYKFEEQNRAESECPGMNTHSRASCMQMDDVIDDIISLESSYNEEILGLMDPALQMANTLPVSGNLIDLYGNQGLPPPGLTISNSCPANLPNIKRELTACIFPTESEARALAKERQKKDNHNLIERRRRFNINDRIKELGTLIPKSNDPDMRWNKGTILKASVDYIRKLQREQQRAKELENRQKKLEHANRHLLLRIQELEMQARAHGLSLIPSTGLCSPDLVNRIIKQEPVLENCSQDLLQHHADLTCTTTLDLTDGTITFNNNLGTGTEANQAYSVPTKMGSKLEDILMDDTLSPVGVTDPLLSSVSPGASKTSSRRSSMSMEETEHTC
# TEAD-YAP block – TEAD-YAP interaction inhibition, primary screen, TEAD-YAP interaction inhibitor project, luminescence, HEK-TIYL cells; AID 1259422, 2018; inhibition, % at 9.12 µM; TEAD-Gal4/YAP UAS-luciferase luminescence; 1.4% of 640,000 active; in the data active means inhibition above about 32%
# FBW7 activator – FBW7 E3 ligase activators, primary screen, biochemical, AlphaScreen, human. F-box/WD repeat-containing protein 7 (Homo sapiens), Q969H0. AlphaScreen FBW7–phospho-cyclin E peptide binding, activator screen. normalized activity (activation), % at 26.1 µM. 0.13% of 650,000 active. AID 1259310, 2017; in the data active means normalized activity above about 1.9%;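 further: purified mutant Fbw7 with reduced substrate affinity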
# GPR151 activ – activators of human GPR151, primary screen, cell-based, PathHunter beta-arrestin, luminescence; PathHunter beta-arrestin GPR151 cells; activation, % at 11.2 µM; 1% of 650,000 active; in the data active means activation above about 4.9%
# Hits are given with their value; – = inactive.
SMILES,MITF primary,TEAD-YAP block,FBW7 activator,GPR151 activ
C=CCN1C(=O)NC(=O)/C(=C/C=C/c2ccco2)C1=O,–,–,–,–
O=C(c1ccc(S(=O)(=O)c2ccc(F)cc2)c([N+](=O)[O-])c1)N1CCN(Cc2ccccc2)CC1,–,–,–,–
Cc1ccc(-c2cccc3cnc(Nc4ccc(C(=O)N5CCN(C)CC5)cc4)nc23)cn1,–,55,–,–
COc1cc(/C=C(\C#N)C(=O)Nc2ccc(O)cc2)cc(Cl)c1O,–,54,–,–
Cc1cc2c(cc1C)-c1nc3ccccc3cc1C2=O,–,–,–,–
Cc1ccc(-c2nnc(-c3ccccc3C)o2)cc1,–,–,–,–
CC(C)(C)c1ccc(C(=O)N2CCN(c3ccc([N+](=O)[O-])cc3Cl)CC2)cc1,–,–,–,–
CCOc1ccc(/C=N\NC(=O)c2ccccn2)cc1,–,36,–,–
NC(C(=O)Nc1ccc(-c2ncnc3[nH]ccc23)cc1)c1ccc(Cl)cc1 (configuration not stated),–,57,–,–
O=C1CCCN1CCCNc1nc(Nc2ncccn2)nc2c1ncn2-c1ccccc1,–,–,–,–
Oc1ccc(CCNc2ccnc(Nc3ccc(C(F)(F)F)cc3)n2)cc1,–,–,–,–
CCOC(=O)c1c(Cl)nc(Cl)c(Cl)c1Nc1cccc(C)c1,–,–,–,–
CN(c1ncccc1CNc1nc(Nc2ccc3c(c2)CC(=O)N3)ncc1C(F)(F)F)S(C)(=O)=O,–,77,–,–
COc1ccc(-c2nc(C(N)=O)c3[nH]c(=O)n(-c4cccc(Cl)c4)c3n2)cc1O,–,62.6,–,–
O=C(Nc1ccccc1)C(=S)N1CCCC1,–,–,–,–
Cc1onc(-c2ccccc2)c1C(=O)Nc1ncc([N+](=O)[O-])s1,–,37.6,–,–
COc1ccc(C2=CC(c3cc(OC)c(OC)c(OC)c3)n3ncnc3N2)cc1 (configuration not stated),–,63,–,–
Cc1cc(NC(=O)CN(C2=NC3CS(=O)(=O)CC3S2)c2ccccc2F)n[nH]1 (configuration not stated),–,–,–,–
COc1ccc(S(=O)(=O)N2CCN(c3cc(-n4ccnc4)ncn3)CC2)c(C)c1C,–,56,–,–
O=C(Nc1ccc2c3c(cccc13)CC2)c1cc(I)ccc1Cl,–,–,–,–
CCN(CC)S(=O)(=O)c1cc(C(=O)Oc2cccc(NC(=O)c3ccccc3Cl)c2)ccc1C,–,55,–,–
O=C1Nc2ccccc2/C1=N\N=C1/SCC(=O)N1c1ccc(O)cc1,–,50.0,–,–
CN(CCc1ccccn1)Cc1ccc(Br)cc1,–,–,–,–
COc1cccc2sc(=NC(=O)c3ccc([N+](=O)[O-])o3)n(C)c12,–,–,–,–
C(=N\Nc1ccc2ccccc2n1)/c1cccs1,–,59.5,–,–
SMILES,MITF primary,TEAD-YAP block,FBW7 activator,GPR151 activ
CC(C)(C)c1ccc(C(=O)Nc2ccc(C(=O)Nc3cccc4ccccc34)cc2)cc1,–,–,–,–
NS(=O)(=O)c1ccc(NC(=S)NC2CCN(Cc3ccccc3)CC2)cc1,–,–,–,–
O=C1NC(=Nc2ccccc2)S/C1=C/c1ccc(O)c(O)c1,–,47.1,–,–
Cc1noc(C)c1-c1nc2ncnc(Nc3ccc(N4CCOCC4)cc3)c2[nH]1,–,33,–,–
Cc1c(C(=O)NCc2cccnc2)oc2ccc3c(c12)C(=O)CC1(CCCC1)O3,–,40,–,–
Cc1ccc2c(c1)N(CC#N)C(=O)CO2,–,–,–,–
O=C(O)c1cccc(-c2ccc(/C=N/n3cnnc3)o2)c1,–,–,–,–
COc1cc(Nc2nccn3c(-c4ccc(F)c(Cl)c4)cnc23)cc(OC)c1OC,–,53,–,–
Cc1ccc(Cl)cc1NC(=O)N1Cc2ccccc2CC1S(C)(=O)=O (configuration not stated),–,–,–,–
Clc1ccc2nc(NCCN3CCOCC3)nc(-c3ccccc3)c2c1,–,38,–,–
c1cc(-n2cnc(N3CCOCC3)n2)ccc1Nc1cc2cc(-c3cn[nH]c3)ccc2cn1,–,92,–,–
CCc1cc2c(=O)c(Oc3ccccc3F)c(C)oc2cc1OCC(=O)O,–,–,–,–
CCC(C)NC(=O)CCc1c(C)nc2cc(-c3cccc(F)c3)nn2c1C (configuration not stated),–,–,–,–
O=C(O)c1ccc([N+](=O)[O-])c2c1NC(c1ccc([N+](=O)[O-])cc1)C1CC=CC21 (configuration not stated),85,–,–,–

# Screens as filed in PubChem.
